# From PubChem BioAssay (EPA / NIEHS)
# Inconclusive results are not listed. The source holds several records for some structures; these can differ, active in one and inactive in another. Calls of active or inactive are those of the source. The calls were made as follows, unless noted: active = hit-call score of the fitted dose curve at least 0.9, where 1 is the maximum; inactive = score below 0.9.
# Legend:
# [1] = ACEA_ER_80hr: ACEA Biosciences xCELLigence Real-Time Cell Analysis on Estrogen Receptor Agonism for Proliferation (AID 2282667; active = hit-call score of the fitted dose curve at least 0.9, where 1 is the maximum); conditions: T47D proliferation, impedance (xCELLigence), 80 h
# Summary of the method: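 Real-time impedance growth kinetics of human T-47D breast cells read 80 h after dosing, gain-of-signal fitted relative to DMSO. Compounds: 1:4 serial series, top final concentration 100 uM, n = 2.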
# [2] = APR_HepG2_CellCycleArrest_24hr: Apredica 24-hour HepG2 Assay for Cell Cycle Arrest (AID 2282905); conditions: imaging, actives raise or lower the signal;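 also: cell cycle arrest scored as ratio of 2N to 4N nuclear DNA content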
# Summary of the method: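 Cell cycle arrest is scored from nuclear DNA content measured by high-content imaging of Hoechst 33342-stained HepG2 cells following 24-hour treatment at ten concentrations up to 200 uM, with DMSO as baseline.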
# [3] = APR_HepG2_CellLoss_24hr: Apredica 24-hour HepG2 Assay for Cell Loss (AID 2282908); conditions: high-content imaging;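 as to AC50: fit in both directions so a hit may be cell loss or gain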
# Summary of the method: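 Cell number is quantified by fluorescence imaging of Hoechst 33342-stained nuclei following dosing at 0.39–200 uM in 0.5% DMSO. Curves are fitted in both directions from the DMSO baseline.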
# [4] = APR_HepG2_MitoticArrest_24hr: Apredica 24-hour HepG2 Assay for Mitotic Arrest (AID 2282910); conditions: high-content imaging, actives raise or lower the signal
# Summary of the method: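 HepG2 cells, 24 h exposure at 0.39-200 uM (10 concentrations, duplicate, 0.5% DMSO). Fixed, stained for phospho-histone H3 with Hoechst; imaged by high-content microscopy, bidirectional fit versus DMSO.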
# [5] = APR_HepG2_MitoMass_24hr: Apredica 24-hour HepG2 Assay for Mitochondrial Mass (AID 2282912); conditions: high-content imaging, actives raise or lower the signal
# Summary of the method: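 The liver line HepG2 was dosed in duplicate across a 0.39–200 uM series, with final DMSO held at 0.5% v/v, and harvested at 24 hr. High-content imaging measured mitochondrial dye staining.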
# [6] = APR_HepG2_p53Act_24hr: Apredica 24-hour HepG2 Assay for p53 Activation (AID 2282913); conditions: high-content imaging, actives raise or lower the signal;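 also: p53 protein immunofluorescence averaged per cell in HepG2 with Hoechst nuclei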
# Summary of the method: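 Fluorescence imaging of formaldehyde-fixed HepG2 cells labelled for p53 and with Hoechst, 24 h after dosing (0.39–200 uM, duplicate wells, 0.5% v/v DMSO). Signal fitted in both directions relative to DMSO.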
# [7] = APR_HepG2_CellCycleArrest_72hr: Apredica 72-hour HepG2 Assay for Cell Cycle Arrest (AID 2282914); conditions: high-content imaging, actives raise or lower the signal
# Summary of the method: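 Read-out: nuclear DNA content from Hoechst 33342 high-content imaging (20x, six fields/well) after 3.7% formaldehyde fixation, fitted bidirectionally against DMSO. Treatment was 72 h in HepG2, ten concentrations 0.39–200 uM, duplicate, 0.5% DMSO.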
# [8] = APR_HepG2_CellLoss_72hr: Apredica 72-hour HepG2 Assay for Cell Loss (AID 2282915); conditions: high-content imaging
# Summary of the method: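 HepG2 cells exposed 72 h to compound at 0.39–200 uM (10 concentrations, duplicate) in 0.5% DMSO. Fixed with 3.7% formaldehyde and Hoechst 33342-stained. Imaged at 20x; nuclear count gives cell number, fitted bidirectionally versus DMSO.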
# [9] = APR_HepG2_MitoMembPot_72hr: Apredica 72-hour HepG2 Assay for Mitochondrial Membrane Potential (AID 2282917); conditions: imaging, actives raise or lower the signal
# Summary of the method: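 HepG2 cells dosed 72 hr with compound at 0.39–200 uM in duplicate, 0.5% v/v DMSO final. Mitochondria stained with 250 nM MitoTracker Red CMXRos for 30 min before formaldehyde fixation, imaged by high-content fluorescence; bidirectional fit versus DMSO.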
# [10] = APR_HepG2_MicrotubuleCSK_72hr: Apredica 72-hour HepG2 Assay for Microtubule CSK Stabilty (AID 2282919); conditions: HepG2 microtubule cytoskeleton, high-content imaging, actives raise or lower the signal
# Summary of the method: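 HepG2 cells were exposed 72 hr to compound at 0.39–200 uM in duplicate (0.5% DMSO final), then fixed and permeabilized. Alpha-tubulin immunofluorescence was imaged by high-content microscopy, with bidirectional fitting against DMSO and taxol as positive control.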
structure (smiles),measurement,setting,value
COP(=O)(OC)O/C(=C\Cl)c1cc(Cl)c(Cl)cc1Cl,outcome,[1],inactive
CCC[CH2][Sn]([CH2]CCC)([CH2]CCC)[O]C(=O)c1ccccc1,outcome,[1],inactive
Nc1cccc(Cl)c1,outcome,[1],inactive
O=[N+]([O-])c1ccc2c3c(cccc13)CC2,outcome,[1],inactive
CN(C)P(=O)(N(C)C)N(C)C,outcome,[1],inactive
C[C@]12CC[C@H](O)CC1=CC[C@@H]1[C@@H]2CC[C@]2(C)C(=O)CC[C@@H]12,AC50,[1],0.983 µM (active)
CCCCC(CC)CO[N+](=O)[O-] (centres undefined),outcome,[1],inactive
C=C(C)C#N,outcome,[1],inactive
[O-][Cl+2]([O-])O,outcome,[1],inactive
O=C(Cc1ccccc1)c1ccccc1,outcome,[1],inactive
CC1(C)CCC(Cc2ccc(Cl)cc2)C1(O)Cn1cncn1 (centres undefined),outcome,[1],inactive
Nc1ncc([N+](=O)[O-])s1,outcome,[1],inactive
COc1ccccc1OC,outcome,[1],inactive
N#CCCO,outcome,[1],inactive
COC(=O)Cc1ccccc1,outcome,[1],inactive
CCOC(=O)Nc1cccc(OC(=O)Nc2ccccc2)c1,outcome,[1],inactive
ClCc1ccccn1,outcome,[1],inactive
COP(=S)(OC)Oc1cc(Cl)c(Br)cc1Cl,outcome,[1],inactive
Cl/C=C/Cl,outcome,[1],inactive
c1cc[c]([Hg][c]2ccccc2)cc1,outcome,[1],inactive
CCN(CC)C(=O)Cl,outcome,[1],inactive
CC(=O)c1cc(C(C)(C)C)cc2c1CCC2(C)C,outcome,[1],inactive
CCOP(=S)(OCC)SCCS(=O)(=O)CC,outcome,[1],inactive
Nc1cccc2ccccc12,outcome,[1],inactive
NNC(=S)NN,outcome,[1],inactive
Cc1ccc(N)cc1Cl,outcome,[1],inactive
NC(=O)CF,outcome,[1],inactive
CCOP(=S)(OCC)SCSP(=S)(OCC)OCC,outcome,[1],inactive
O=[N+]([O-])c1c(Cl)c(Cl)cc(Cl)c1Cl,outcome,[1],inactive
C[C@H]1CCCC(=O)CCC/C=C/c2cc(O)cc(O)c2C(=O)O1,AC50,[1],0.00378 µM (active)
O=S(=O)(c1ccc(Cl)cc1)c1ccc(Cl)cc1,outcome,[1],inactive
ClCCBr,outcome,[1],inactive
CCc1ccccc1N,outcome,[1],inactive
CN(C)N=O,outcome,[2],inactive
same,outcome,[3],inactive
same,outcome,[4],inactive
same,outcome,[5],inactive
same,outcome,[6],inactive
same,outcome,[7],inactive
same,outcome,[8],inactive
same,outcome,[9],inactive
same,outcome,[10],inactive
O=C1C2(Cl)C3(Cl)C4(Cl)C(Cl)(Cl)C5(Cl)C3(Cl)C1(Cl)C5(Cl)C24Cl (centres undefined),AC50,[2],44.6 µM (active)
same,AC50,[3],44.5 µM (active)
same,outcome,[4],inactive
same,outcome,[5],inactive
same,outcome,[6],inactive
same,AC50,[7],24.7 µM (active)
same,AC50,[8],22.5 µM (active)
same,outcome,[9],inactive
same,outcome,[10],inactive
O=C(O)C(Cl)(Cl)Cl,outcome,[2],inactive
same,AC50,[3],100 µM (active)
same,outcome,[3],inactive
same,outcome,[4],inactive
same,AC50,[5],161 µM (active)
same,outcome,[5],inactive
same,AC50,[6],165 µM (active)
same,outcome,[6],inactive
same,AC50,[7],171 µM (active)
same,outcome,[7],inactive
same,AC50,[8],110 µM (active)
same,outcome,[8],inactive
same,outcome,[9],inactive
same,outcome,[10],inactive
CC(C)(C)CC(C)(C)c1ccc(O)cc1,AC50,[2],161 µM (active)
same,AC50,[3],46 µM (active)
same,AC50,[4],49.6 µM (active)
same,outcome,[5],inactive
same,AC50,[6],35 µM (active)
same,AC50,[7],32 µM (active)
same,AC50,[8],43.4 µM (active)
same,outcome,[9],inactive
same,outcome,[10],inactive
C=C(C)C(=O)[O][Sn]([CH2]CCC)([CH2]CCC)[CH2]CCC,outcome,[2],inactive
same,AC50,[3],0.773 µM (active)
same,AC50,[4],0.248 µM (active)
same,AC50,[5],0.226 µM (active)
same,AC50,[6],0.294 µM (active)
same,AC50,[7],0.188 µM (active)
same,AC50,[8],0.228 µM (active)
same,outcome,[9],inactive
same,outcome,[10],inactive
C[C@@H](Oc1ccc(Cl)cc1Cl)C(=O)O,outcome,[1],inactive
O=c1[nH]c(=O)[nH]c(=O)[nH]1,outcome,[2],inactive
same,outcome,[3],inactive
same,outcome,[4],inactive
same,outcome,[5],inactive
same,outcome,[6],inactive
same,outcome,[7],inactive
same,outcome,[8],inactive
same,AC50,[9],99.5 µM (active)
same,outcome,[10],inactive
O=C(Nc1ccc2[nH]ccc2c1)c1cc2cc(F)ccc2n1Cc1cccc(F)c1,AC50,[2],25.4 µM (active)
same,AC50,[3],22.5 µM (active)
same,AC50,[4],30.9 µM (active)
same,outcome,[5],inactive
same,AC50,[6],34.5 µM (active)
same,AC50,[7],35.7 µM (active)
same,AC50,[8],17.2 µM (active)
same,AC50,[9],1.02 µM (active)
same,outcome,[10],inactive
ClC1=C(Cl)[C@]2(Cl)[C@H]3[C@H]([C@H]4C=C[C@H]3C4)[C@@]1(Cl)C2(Cl)Cl,outcome,[1],inactive
Cc1ccccc1N,outcome,[2],inactive
same,outcome,[3],inactive
same,outcome,[4],inactive
same,outcome,[5],inactive
same,outcome,[6],inactive
same,outcome,[7],inactive
same,outcome,[8],inactive
same,outcome,[9],inactive
same,outcome,[10],inactive
Oc1cccc2cccnc12,AC50,[2],15.4 µM (active)
same,AC50,[3],2.29 µM (active)
same,outcome,[4],inactive
same,outcome,[5],inactive
same,AC50,[6],25.9 µM (active)
same,AC50,[7],1.59 µM (active)
same,AC50,[8],2.66 µM (active)
same,outcome,[9],inactive
same,outcome,[10],inactive
CCCCCCCCc1ccc(O)cc1,outcome,[2],inactive
same,AC50,[3],67 µM (active)
same,AC50,[4],77.2 µM (active)
same,outcome,[5],inactive
same,AC50,[6],67.3 µM (active)
same,AC50,[7],52.5 µM (active)
same,AC50,[8],86.7 µM (active)
same,AC50,[9],34.6 µM (active)
same,outcome,[10],inactive
CCC(=O)C(CC(C)N(C)C)(c1ccccc1)c1ccccc1 (centres undefined),AC50,[2],25.1 µM (active)
same,outcome,[3],inactive
same,outcome,[4],inactive
same,outcome,[5],inactive
same,outcome,[6],inactive
same,outcome,[7],inactive
same,AC50,[8],73.6 µM (active)
same,outcome,[9],inactive
same,AC50,[10],81.3 µM (active)
